Among the data in PubChem BioAssay (NCI) are growth values, retold here.

Each structure is given as a SMILES string. This is part of a sample that, as a whole, favours compounds with a hit. Of some 83,000 tested, about 20% had one in any assay.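 Testing used 96-well plates and a 48-hour single-concentration exposure. Example: -40 means 40% of the starting cells died.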 A number with no mark means an inactive call. Activity calls are given as the source filed them.

This experiment deals with SNB-19 CNS. Kind of experiment: NCI-60 one-dose screen, 48 h (100 = growth as untreated, 0 = no growth, -100 = all killed). Particulars: 10 µM. The protocol: Growth inhibition of the SNB-19 human tumor cell line is measured as a screen for anti-cancer activity. Cells are grown in 96 well plates and exposed to the test compound for 48 hours. Compounds are tested at a single concentration, which is 10^-5 M for most compounds. The reported endpoint is percent growth (GI% or GIPRCNT), where numbers from 0 - 100% represent growth inhibition, and numbers from -100% - 0 represent cell death. For example, a value of 40 represents 60% growth inhibition. A value of 0 means no net growth occurred over the course of the experiment. A value of -40 indicates 40% of cells at the beginning of the experiment died by the end of the experiment. A value of -100 means all cells are dead at the end of the experiment.
NCI-60 Human Tumor Cell Lines Screen was performed using the standard one-dose NCI protocol, which is described in more detail at https://dtp.cancer.gov/discovery_development/nci-60/default.htm.
Compounds with GIPRCNT values below 10 were considered active. Activity score was based on GIPRCNT using the following formula: […]
Score is 0 for GIPRCNT values of 100 or above, 50 for GIPRCNT values of 0, and 100 for GIPRCNT values of -100.
`COc1ccc(S(=O)(=O)NCCCNc2nccc(-c3c(-c4ccc(F)cc4)nc4sccn34)n2)cc1`: the growth was 99.1%.
For `COc1ccc(/C=C2/CN(CCC#N)C/C(=C\c3ccc(OC)cc3)C2=O)cc1` the value was 59.6%.
The same measure for `N=C(N)c1ccc(-c2ccc(-c3cccs3)s2)s1`: -13.4% (active); for `N=c1nc(N)ncn1-c1ccccc1`: 98.2%; for `O=C(CCCCC[P+](c1ccccc1)(c1ccccc1)c1ccccc1)NC(COC(=O)C(Cl)Cl)(COC(=O)C(Cl)Cl)COC(=O)C(Cl)Cl`: 98.3%.
`Cc1cs/c(=N\NC(=O)c2cc(-c3cc4ccccc4o3)nn2-c2ccccc2)n1-c1ccccc1`: the growth is 92.8%.
For `COC(=O)C(C(C[N+](=O)[O-])c1ccccc1)=P(c1ccccc1)(c1ccccc1)c1ccccc1` (stereo not given) the value was 98.4%; for `COc1cc(C(=O)/C=C/c2cc(-c3cc(OC)c(OC)c(OC)c3)n[nH]2)cc(OC)c1OC`, 55.4%.
Take `COc1ccc2c(c1)N(CCO)C1=C(C(=O)OC1)C2c1ccc(OC)c(OC)c1` (stereo not given): the growth is 53.2%.
For the molecule `CC(=O)O[C@]1(C)CC[C@H]2[C@H](CNCCc3ccc(Cl)cc3)C(=O)O[C@@H]2C2=C(C)C(=O)C[C@H]21`, the growth is 79.4%.
For `CN(CCc1ccccn1)c1ccccc1` the value was 102%; for `COc1cc(/C=N/NC(=O)c2ccccc2Nc2cccc(C(F)(F)F)c2)cc(OC)c1OC`, 61.4%.
For `CCCCCCCCCCCCCCCCN(C(C)c1ccccc1)S(=O)(=O)c1ccc(OC)c(N)c1` (stereo not given) the value was 120%.
With `O=C(NC(Cc1ccc(O)cc1)C(=O)N=Nc1c(O)[nH]c2ccccc12)c1ccccc1` (stereo not given), the growth is 96.9%.
As for `CC(=O)N1C/C(=C/c2ccc(Cl)cc2)C(=O)/C(=C/c2ccc(Cl)cc2)C1`, the growth is 15%.
Consider `Oc1[nH]c2ccc(Cl)cc2c1/C=c1/ccc2c(c1)N=C(c1cccs1)N=2`, for which the growth is 62%.
On to `Clc1ccc(-c2cn(-c3ccccc3)c(-c3ccccc3)n2)c(Cl)c1`, for which the growth was 43.7%.
For the molecule `CC(=O)c1nc2ccccc2n1CCNC(N)=O`, the growth was 91.7%.
For `Nc1c(C(=O)Nc2cccc3ccccc23)sc2nc3c(cc12)C(=O)CCC3` the value was 55.3%; for `N=C1c2nc3n(c2C(=O)c2nc4n(c21)CCCC4)CCCC3`, 30%; for `COc1ccc2c(c1)nc(N)c1c3cccnc3cn21`, 35.9%.
The same measure for `C#Cc1ccc(-n2c(/C=C/c3ccc(Cl)c(F)c3)nc3ncccc3c2=O)cc1`: 22%; for `COc1ccc(/C=C/C(=O)Nc2ccc(-c3nc4ccc(F)cc4s3)cc2)cc1`: 99%.
`c1ccc([I+]c2ccccc2)cc1`: the growth is 85.5%.
The same measure for `CCOC(=O)C1(CC(C)C)CCOC1=O` (stereo not given): 102%.
`CN(C)N=Nc1nn(C(=O)Nc2ccc(Cc3ccccc3)cc2)c2ccccc12`: the growth was 64%.
`COc1cc(NC(=O)CSc2nc3ccccc3c(=O)n2CCc2ccccc2)cc(OC)c1OC`: the growth was 27%.
Consider `C[C@]12CC[C@@H]3c4ccc(O)cc4C[C@@H](O)[C@H]3[C@@H]1CC[C@@H]2O`, for which the growth was 108%.
Turning to `COc1cccc(Cn2c(-c3nonc3N)nc3ccccc32)c1`, the growth was 53.3%.
For the molecule `CSCCCNC(=O)c1ccc2c(c1)/C(=C/c1[nH]c(C)cc1C)C(=O)N2`, the growth is 60.7%.
As for `CCN1CCC(CCOC)(CN2c3ccccc3Sc3ccc(Cl)cc32)C1` (stereo not given), the growth was 70.8%.
Regarding `CCN(CC)CCNc1ccc(CO)c2oc3cc(Cl)ccc3c(=O)c12`, the growth is 97%.
The same measure for `COc1cc(-c2nc(Nc3nc4ccccc4s3)[nH]c(=O)c2C#N)cc(OC)c1O`: 96.1%; for `Cc1cccc(Cl)c1NC(=O)c1ccc2nc(NC(=O)NC3CCN(C)CC3)sc2c1`: 102%; for `Cc1ccc(S(=O)(=O)Oc2ccc3c4c(c(=O)oc3c2)CCCCC4)cc1`: 86.8%.
The same measure for `CCN(CC)CCOc1nc2ccccc2c2c1-c1ccc(OC)cc1C2=O`: 24.6%.
As to `CCN(CC)CCC(CNc1c(C)cnc2cc(Cl)ccc12)c1ccc(Cl)c(Cl)c1` (stereo not given), the growth was 71.7%.
For `Nc1c(C(=O)Nc2cccc(F)c2)sc2nc3c(cc12)C(=O)CCC3`, the growth is 48.9%.
The same measure for `COc1cc(-c2cc(/C=C3\C(=O)Nc4ccc(Cl)cc43)[nH]n2)cc(OC)c1OC`: 49.9%.
In the case of `CC(=O)c1cc(Cl)ccc1O`, the growth is 113%.
